DAX1 inh-1 – DAX1 (NR0B1) inhibitors on StAR promoter, primary screen, cell-based, luminescence, SF-1 (NR5A1), full-length DAX-1; HEK293T StAR-luciferase reporter, SF-1/DAX-1 repression relief; AID 652010, 2013; inhibition, % at 6.8 µM; 370,000 compounds, 1.1% hits;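 active = inhibition above the mean over all tested compounds plus 3 SD, cut at about 3.6% in these data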;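 also: 0% = DAX-1 cells with DMSO and 100% = cells lacking DAX-1 with DMSO; higher inhibition means more luminescence from relief of DAX-1 repression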
DAX1 inh-2 – DAX1 (NR0B1) inhibitors, primary screen, cell-based, HEK293, Gal4-DAX1, luciferase luminescence | Nuclear receptor subfamily 0 group B member 1 (Homo sapiens), P51843 | HEK293 Gal4-DAX1 luciferase reporter | inhibition, % at 6.75 µM | 340,000 compounds, 0.99% hits | AID 504766, 2011;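 active = inhibition above the mean over all tested compounds plus 3 SD, cut at about 4.2% in these data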;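 also: 0% = DAX1-transfected cells with DMSO and 100% = empty-vector control cells with DMSO; inhibition shows as a rise in luminescence from relieved DAX1 repression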
hgDAF12 agonist – H. glycines DAF-12 receptor agonists, primary screen, cell-based, luminescence, HEK293, GAL4 fusion, UAS-luciferase | 370,000 compounds, 1.8% hits | activation, % at 6.8 µM | HEK293 GAL4-hgDAF12 UAS-luciferase reporter, agonist luminescence; normalized to butyrate control;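 active = activation above a cutoff set at the mean of all screened compounds plus 3 SD, cut at about 10% in these data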;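 also: 0% = DMSO wells and 100% = sodium butyrate wells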
AHR activator – AHR activators, primary screen, cell-based, luminescence, luciferase reporter, human; Aryl hydrocarbon receptor (Homo sapiens), P35869; AHR-responsive luciferase reporter cells; activation, % at 5 µM; 320,000 compounds, 2.5% hits; AID 2796, 2010; in the data active = activation above about 47%;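 also: 0% = vehicle wells and 100% = reference agonist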
Target sequence (P35869 whole entry, looked up): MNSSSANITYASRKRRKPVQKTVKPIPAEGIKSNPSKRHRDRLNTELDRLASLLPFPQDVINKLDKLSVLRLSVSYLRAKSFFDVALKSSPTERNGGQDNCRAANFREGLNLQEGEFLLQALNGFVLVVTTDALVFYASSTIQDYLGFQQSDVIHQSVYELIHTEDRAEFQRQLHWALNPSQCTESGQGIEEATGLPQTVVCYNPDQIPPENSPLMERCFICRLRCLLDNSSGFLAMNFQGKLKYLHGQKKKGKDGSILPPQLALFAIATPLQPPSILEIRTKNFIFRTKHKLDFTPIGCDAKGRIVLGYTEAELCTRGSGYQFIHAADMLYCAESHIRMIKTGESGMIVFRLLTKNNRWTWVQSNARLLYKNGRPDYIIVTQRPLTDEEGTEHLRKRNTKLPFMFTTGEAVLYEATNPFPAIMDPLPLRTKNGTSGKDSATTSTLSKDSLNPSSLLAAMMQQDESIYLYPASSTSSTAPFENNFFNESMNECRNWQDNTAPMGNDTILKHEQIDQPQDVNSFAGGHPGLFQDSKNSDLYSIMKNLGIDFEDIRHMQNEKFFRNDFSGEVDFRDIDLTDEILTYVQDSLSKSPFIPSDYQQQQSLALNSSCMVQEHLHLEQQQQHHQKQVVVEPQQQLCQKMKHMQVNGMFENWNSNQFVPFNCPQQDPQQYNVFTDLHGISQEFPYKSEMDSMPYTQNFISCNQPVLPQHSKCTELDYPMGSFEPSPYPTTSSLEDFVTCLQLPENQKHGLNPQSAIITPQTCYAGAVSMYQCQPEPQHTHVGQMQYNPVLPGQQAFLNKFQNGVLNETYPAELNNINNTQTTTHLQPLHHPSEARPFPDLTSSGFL
hcDAF-12 act – H. contortus DAF-12 nuclear receptor activators, primary screen, cell-based, luminescence, HEK293, lit1-tk-luc reporter. HEK293 hcDAF-12 lit1-tk-luc reporter; 0% DMSO, 100% Δ7-dafachronic acid. activation, % at 6.8 µM. 370,000 compounds, 1.4% hits. AID 652067, 2013;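 active = activation above the mean of all tested compounds plus 3 SD, cut at about 5.5% in these data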;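 also: 100% = response to 3 µM Δ7-dafachronic acid high control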
ssDAF-12 act – S. stercoralis DAF-12 nuclear receptor activators, primary screen, cell-based, luminescence, HEK293, GRIP1 co-expression, lit1-tk-luc | HEK293 ssDAF-12/GRIP1 lit1-tk-luc reporter; % of 3 µM dafachronic acid response | activation, % at 6.8 µM | 370,000 compounds, 1% hits | AID 652126, 2013;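 active = activation above the mean over all tested compounds plus 3 SD, cut at about 0.9% in these data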;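 also: 0% = DMSO-only wells and 100% = 3 µM delta7-dafachronic acid wells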
AHR act cf – AHR activators, confirmation, cell-based, luminescence, luciferase reporter, human. 2,300 compounds, 87% hits. activation, % at 9 µM. human cells, AHR-responsive luciferase reporter. shares compounds with AHR activator; in the data active = activation above about 49%;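 also: HepG2 hepatoma cells carrying a DRE-driven firefly luciferase reporter; 0% = vehicle wells and 100% = reference agonist wells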
PXR counter – human PXR activators, counter-screen for AHR activator project, cell-based, luciferase luminescence; 2,300 compounds, 88% hits; cell-based PXR reporter; activation, % at 11.6 µM; shares compounds with AHR activator; AID 434939, 2010; in the data active = activation above about 11%;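 also: human hepatoma DPX-2 cells expressing full-length human PXR; 0% = DMSO and 100% = reference agonist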
Numbers without * were called inactive; · = not tested or not shown. The list is not random: actives were taken first. Their share in the collection is about 5.7%.

SMILES	DAX1 inh-1	DAX1 inh-2	hgDAF12 agonist	AHR activator	hcDAF-12 act	ssDAF-12 act	AHR act cf	PXR counter
O=C1C[C@@H]2C(=O)N(c3ccccc3)C(=O)[C@@H]2[C@@H]2CN(S(=O)(=O)c3ccccc3)[C@@H](c3ccccc3)[C@H]12	-1	·	-1	·	1	-1	·	·
O=C(N/N=C/c1c[nH]c2ccccc12)c1cc(-c2cccc3ccccc23)n[nH]1	1	2	2	92*	3	-1	18	5
O=C(CSc1nnc(-c2ccccc2Br)o1)N1CCOCC1	1	3	8	9	4	0	·	·
CC1CN(Cc2nc3ccccc3c(=O)[nH]2)CC(C)O1 (stereo unspecified)	1	·	-1	-1	-1	-1	·	·
CCOc1ccccc1Nc1nnc(SCC(=O)Nc2cccc(S(=O)(=O)NC3=NCCCCC3)c2)s1	0	-3	-1	87*	-1	-2	76*	127*
COc1ccc(/C=N/Nc2nc3ccccc3[nH]2)cc1OC	1	0	3	111*	1	0	86*	·
Nc1c(Cl)cc(C2=NCCn3c2c2ccccc2[n+]3[O-])cc1Cl	0	1	0	85*	3	-1	101*	20*
Cc1nc(NCCCn2ccnc2)c2oc3ccccc3c2n1	0	-1	1	79*	1	-1	110*	23*
c1ccc2sc(-c3ccncc3)nc2c1	1	1	5	4	0	-1	·	·
CN(Cc1ccccc1)C(=O)c1ccc(NC(=O)Cc2ccc(NC(=O)C3CCCN(C(=O)CCc4ccccc4)C3)cc2)cc1 (stereo unspecified)	-7	-4	-11	·	-5	-2	·	·
CCCn1c(NC(=S)Nc2ccccc2)nc2ccccc21	0	0	-1	83*	4	-1	75*	11*
CCOc1ccc(N=C2SC(C(=O)Nc3ccccc3C#N)C(N)=C2C(=O)Nc2ccc(Cl)cc2)cc1 (stereo unspecified)	0	0	-1	86*	1	-1	71*	5
Cc1cc(NC(=O)NC(=O)c2cccc(OC(F)(F)C(F)F)c2)n[nH]1	2	1	6	157*	2	-1	104*	17*
Cc1nc(-c2ccccc2)nc2n[nH]c(N)c12	0	2	3	112*	4	0	138*	9
O=[N+]([O-])c1cccc(NC(=S)NCc2ccncc2)c1	-1	2	2	22	1	-1	·	·
CCc1nc2ccc(C(=O)N(CC)CCN(C)C)cn2c1N(C=O)CCC(C)C	0	·	4	·	0	-1	·	·
Cc1cc(SCC(=O)c2ccccc2)nc(=O)[nH]1	2	2	6	12	5	0	·	·
O=C(Cc1ccccc1)NCc1ccccn1	0	0	0	1	-1	-1	·	·
Cc1cccc(NC(=O)c2cccc(OC(=S)N3CCOCC3)c2)c1	-1	-1	-3	2	-2	0	·	·
CCC(C)N(C(=O)COC(=O)c1cc([N+](=O)[O-])ccc1N)C1CCS(=O)(=O)C1 (stereo unspecified)	0	0	2	0	-1	-1	·	·
O=C(Nc1ccc(Cl)cc1)c1ccc2snnc2c1	0	1	11*	129*	6.2*	-1	103*	26*
CCCCCCn1nc(C(=O)N(CCCC)c2c(N)n(CCC)c(=O)[nH]c2=O)c2ccccc2c1=O	-1	0	0	1	1	-2	·	·
CCOc1ccc(NC(=O)c2cc(Cl)nc3ccccc23)cc1	0	4.3*	1	95*	1	0	91*	11*
CC(C)=CCC/C(C)=C/COc1ccc2ccc(=O)oc2c1	0	1	4	-2	0	-2	·	·
c1cc(-c2cc3cc4c(cc3cn2)OCO4)cs1	2	1	7	118*	5.8*	1.2*	114*	25*
SMILES	DAX1 inh-1	DAX1 inh-2	hgDAF12 agonist	AHR activator	hcDAF-12 act	ssDAF-12 act	AHR act cf	PXR counter
CC(=O)c1ccc(OCc2cc(C(=O)N(C)Cc3ccon3)no2)cc1	0	0	-1	·	-1	-1	·	·
Cc1[nH]c2ccccc2c1C(=O)COc1ccccc1	0	-1	1	135*	1	-1	128*	30*
COc1cc(NC(=O)c2ccccc2)c(OC)cc1NC(=O)CN1CCCCC1	-1	0	-3	83*	-2	-2	96*	23*
Clc1cccc2sc(N3CCN(c4ccccc4)CC3)nc12	0	2	6	122*	1	0	112*	17*
O=C(NN=C1CCCCCC1)c1c[nH]c2ccccc12	2	-1	7	91*	2	1	7	6
CCC(=O)Nc1cccc(-c2nc3ccc(C)cc3o2)c1	1	3	5	16	2	0	·	·
CCCCC(=O)Nc1ccc(NCc2ccc(C)s2)cc1	-1	0	-2	2	-2	-1	·	·
CCn1ncc(Br)c1C(=O)Nc1ccc(Cl)cn1	0	-1	2	105*	-1	-1	115*	45*
COc1ccc(C)c2sc(NC(=O)C3=COCCO3)nc12	1	-1	6	84*	0	0	66*	19*
O=C(NC1CCCC1)C(C1CC1)n1c(C2CCCC2)nc2ccccc21 (stereo unspecified)	0	·	-2	·	1	-1	·	·
O=C1c2ccccc2C(=O)N1CCC1=CCCCC1	0	1	3	103*	4	0	121*	17*
C/C(=N/NC(=O)CNc1ccc(C)cc1)c1ccc(Br)s1	0	0	2	83*	0	-1	61*	15*
